Reference: PubChem BioAssay AID1241 (SRMLSC, 2008)
The whole screen tested about 1,200 compounds, of which about 840 (70%) were called active. No rule for the calls is given here. The set was probably picked from earlier hits. These entries were drawn from the full list. Entries with a potency or affinity are not part of this list.

test: compounds inducing NF-kB luciferase expression – cell-based, SH-SY5Y, dose response (AID 1241); settings: SH-SY5Y NF-kB promoter luciferase reporter; series mostly up to 30 µM; fold induction over control: at the top concentration

Fold induction over control, inactive:
CC1=C/C(=N\OS(=O)(=O)c2ccccc2)C(C)=CC1=O 0.31, Cn1c(-c2ccc(Br)o2)nc2cc(Br)ccc21 9.61, Clc1ccccc1-c1nnc(-c2cccs2)o1 9.9, O=C(Nc1nccs1)c1sc2ccccc2c1Cl 11.4 [at 15 µM], CCCCCCOc1ccc(OC(=O)c2ccncc2)cc1 5.72, CCCCCCOc1ccc(/C(N)=N/O)cc1 11.4, N#Cc1c(NCCO)nc(NCc2ccccc2)c2c1CCN(Cc1ccccc1)C2 0.9, CCC(=O)Nc1cccc(C(=O)/C=C/c2ccccc2)c1 9 [at 15 µM], Cc1ccccc1NC(=O)/C=C/c1ccc([N+](=O)[O-])s1 5.73 [at 15 µM], Cc1ccc(NC(=O)/C=C/c2cccs2)c([N+](=O)[O-])c1 10.2, Cc1nn(Cc2ccccc2)c(Cl)c1/C=C/C(=O)OCC(=O)N1CCCC1=O 1.01, Cc1cccc(NC(=O)c2csnn2)n1 1.22, COc1ccc(OCCOC(=O)c2[nH]c(C)c(C(C)=O)c2C)cc1 0.69, Cc1ccc(Nc2nc(N)nc(CSc3ncccn3)n2)cc1 8.11, Cc1cc(N2CCOCC2)ccc1/C=C1/SC(=O)NC1=O 3.2, Cc1ccc(/C=N/N=C/c2ccc(C)s2)s1 16.3, CCOC(=O)c1ccc(NC(=O)N2CCc3ccccc32)cc1 9.88, CCCCNC(=O)c1cc(-c2ccc(F)cc2)on1 20.1, COc1ccc2c(=O)c(-c3ccccc3)coc2c1 9.03, CN(C)c1ccc(C(=S)NCc2ccco2)cc1 4.68, Cc1nnc(SCC(=O)Nc2nsc(-c3ccc(C(C)(C)C)cc3)n2)s1 10.8, COc1ccc(C2=NN3C(C2)c2ccccc2OC32C(=O)N(C)c3ccccc32)cc1 (stereo not drawn) 8.01, CC(=O)c1cc(N2CCOCC2)ccc1[N+](=O)[O-] 1.03, O=C(O)/C=C\C(=O)Nc1ccccc1C#Cc1ccccc1 1.8, CCc1cc(C(=O)Nc2ccc(C)cc2Br)cs1 7.97, CC(C)Cc1cc(C(=O)Nc2cc(Br)ccc2O)no1 2.37, CC(C)c1cc(C(=O)Nc2cc(Br)ccc2O)no1 2.7, Cc1ccc(C(=O)COC(=O)c2ccc(O)cc2)cc1 10.9, O=C(CC(SCc1ccco1)c1ccc(O)cc1)c1cccs1 (stereo not drawn) 11.4, O=C(CCC(=O)c1cccs1)c1cccs1 10.6, Cc1ccc(C)c(OCC(=O)O/N=C(\N)c2ccccn2)c1 5.69, CC(C)c1ccc(/C=N/NC(=O)c2c(Cl)cnn2C)cc1 9.29, CC(=O)c1sc(NC(=O)c2cccc(C)c2)nc1C 10.6, O=C(Nc1cccnc1)c1cc(-c2ccc3c(c2)OCO3)on1 12 [at 15 µM], O=c1c2c(nc3cc(-c4ccccc4)[nH]n13)CCS2 3.49, Cc1ccc(CN2CN(S(=O)(=O)c3cccs3)c3nc4ccccc4nc32)cc1 1.19, CCOC(=O)c1sc2nc3c(cc2c1N)COC(C)(C)C3 11, Nc1c(C(=O)C2CC2)sc2nc3c(cc12)CCC3 10.5, COc1ccc(NC(=O)c2cc3ccccc3o2)cc1 11.5, Cc1cccc(NC(=O)c2cc3ccccc3o2)c1 11.9, O=C(Nc1ccc(Cl)cn1)c1ccc([N+](=O)[O-])o1 12.4, O=C(Nc1cccc(Br)c1)c1cc2ccccc2o1 10.1, COc1ccc2oc(=N)c(C(=O)Nc3ccccc3)cc2c1 12.7, CCN1C/C(=C/c2ccc(N3CCOCC3)cc2)C(=O)/C(=C/c2ccc(N3CCOCC3)cc2)C1 13 [at 15 µM], Cc1ccc(NC(=O)/C(C#N)=C(\N)C(Cl)(Cl)Cl)nc1 5.72 [at 7.5 µM], CN1CCN(CC(=O)Nc2ccccc2[N+](=O)[O-])CC1 1.19, N/C(=N\OC(=O)COc1ccc(Cl)cc1Br)c1ccncc1 9.84, COc1ccccc1/C=N\Nc1cn[nH]c(=O)c1Cl 1.17
